The nature of assay [1]: Drug repurposing screens with cells derived from glioblastoma tumor samples (AID 1345199). Further: nearly all actives have a fitted effect of over 40% in size. Further: potency means the concentration at half of the fitted maximal effect. On activity, negative = cell killing: on the % scale 0 is the no-effect control and ±100 the full control effect. The settings on record: GBM patient neurospheres viability, ATP luminescence, 48 h. Put shortly:
(§1)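 Primary testing used CD133+ neurospheres from four GBM patients, seven concentrations, 48 h exposure and ATP-based viability; confirmation added three slower-growing patient lines.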

A further assay relates to astro (control astrocytes). The description is as above. The settings on record: viability, ATP luminescence, 48 h; series mostly up to 45.9 µM. Put shortly: as §1
Assay [2] deals with Nuclear receptor subfamily 1 group I member 2 (Rattus norvegicus) (UniProt Q9R1A7). Nature of the assay: qHTS assay for small molecule activators of the rat pregnane X receptor (rPXR) signaling pathway (AID 651751; call rule not given here; further: 0% is about no effect). The settings on record: rPXR reporter cells, luciferase (One-Glo), 24 h. Background: qHTS replaces the single test concentration by a dilution series.
Nuclear receptor subfamily 1 group I member 2 (Rattus norvegicus), sequence (Q9R1A7 whole entry, looked up): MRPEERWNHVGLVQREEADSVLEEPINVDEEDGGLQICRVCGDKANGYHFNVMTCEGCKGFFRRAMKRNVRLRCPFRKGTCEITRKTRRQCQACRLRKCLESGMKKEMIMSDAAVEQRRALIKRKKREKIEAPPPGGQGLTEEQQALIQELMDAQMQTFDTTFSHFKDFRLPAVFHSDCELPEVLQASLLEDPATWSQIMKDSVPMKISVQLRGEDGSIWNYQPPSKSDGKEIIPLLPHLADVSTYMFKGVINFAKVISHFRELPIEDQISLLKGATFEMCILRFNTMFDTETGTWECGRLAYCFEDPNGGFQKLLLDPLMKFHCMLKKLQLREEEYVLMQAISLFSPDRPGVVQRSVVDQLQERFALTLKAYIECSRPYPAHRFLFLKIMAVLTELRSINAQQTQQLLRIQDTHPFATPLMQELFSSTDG
The nature of assay [3]: qHTS assay for small molecule activators of the human pregnane X receptor (PXR) signaling pathway (AID 720659; call rule not given here; further: 0% is about no effect). The settings on record: DPX-2 HepG2 CYP3A4-luciferase, 24 h; series mostly up to 92.3 µM.
The mark [4] stands for this setting: at 45.9 µM (top of the series), tumour line B.
The mark [5] stands for this setting: at 45.9 µM (top of the series), tumour line D.
Setting [6] is: at 46 µM (top of the series), tumour line A.
[7] abbreviates: at 46.1 µM (top of the series), tumour line C.
Where [8] appears, read: at 21.2 µM (top of the series), tumour line B.
[9] abbreviates: at 21.2 µM (top of the series), tumour line D.
The mark [10] stands for this setting: at 21.3 µM (top of the series), tumour line A.

Where “and” joins values, the source holds several entries; their conditions need not be identical. Equal entries are not always repeated. Unmarked numbers belong to inactive results. Records with an inconclusive call do not appear. Calls of active or inactive are those of the source. Unless noted, the call rests on the fitted dose curve; in most records, active means well fitted inhibition curve with a large enough effect; inconclusive means small, poorly fitted or top-dose-only effect; inactive means flat fitted curve, though single readings scatter.

In the case of `CN(C)CCC[C@@]1(c2ccc(F)cc2)OCc2cc(C#N)ccc21`, the activity, negative = cell killing is 11.5% in assay [1] (setting [4]), -13.7% in assay [1] (setting [5]), -29.3% in assay [1] (setting [6]) and 2.89% in assay [1] (setting [7]). For the same compound, the Potency entry with astro is “inactive”.
Take `CCCc1ncc(C[n+]2ccccc2C)c(N)n1`: the activity, negative = cell killing in assay [1] (at 20 µM (top of the series), tumour line C) is 11.7%; in assay [1] (setting [8]) it was -1.46%; in assay [1] (setting [9]), -1.64%; in assay [1] (setting [10]), -22.4%. In addition, the Potency result in the assay on astro was “inactive”.
In the case of `OCc1ccccn1`, the activity, negative = cell killing in assay [1] (setting [4]) is -0.907%; in assay [1] (setting [5]) it was 14.9%; in assay [1] (setting [6]), -24%; in assay [1] (setting [7]), -5.53%. Moreover, the Potency result in the assay on astro was “inactive”.
Turning to `NCc1ccccc1Sc1ccccc1CO`, the activity, negative = cell killing is -12.4% in assay [1] (setting [4]), -24% in assay [1] (setting [5]) and -18% in assay [1] (setting [7]). Besides, the Potency in assay [1] (tumour line A) is 35.5 µM (active). Further, the Potency result in the assay with astro was “inactive”.
For the compound `Nc1ccc(S(=O)(=O)NCc2ccccc2)cc1`, the activity, negative = cell killing in assay [1] (setting [4]) is 0.545%; in assay [1] (setting [5]), -1.8%; in assay [1] (setting [7]) it was -10.5%. Besides, in the assay on astro, the Potency result was “inactive”.
On to `NCCNc1cccc2ccccc12`, for which the activity, negative = cell killing was -17.3% in assay [1] (setting [4]), -24.3% in assay [1] (setting [5]) and -28% in assay [1] (setting [7]). In addition, in assay [1] (tumour line A), the Potency was 20 µM (active). The Potency entry in the assay with astro was “inactive”. Further, the max response in assay [2] was -3.2% and 4.24%.
`OC(C#CCN1CCCC1)(c1ccccc1)c1ccccc1`: the values for the activity, negative = cell killing in assay [1] (setting [4]) and in assay [1] (setting [7]) were -17.2% and -29.1%, respectively. Moreover, in assay [1] (tumour line A), the Potency was 11.2 µM (active). Besides, in the assay with astro, the Potency result is “inactive”.
Consider `CN(C)CCN1C(=O)c2ccccc2N(C)c2ccccc21`, for which the activity, negative = cell killing is -10.1% in assay [1] (setting [4]), -18.4% in assay [1] (setting [5]) and 4.2% in assay [1] (setting [7]). Besides, the Potency entry in the assay with astro is “inactive”.
For `Nc1ccc(C(=O)NCC(=O)O)cc1`, the activity, negative = cell killing in assay [1] (setting [8]) is -7.61%; in assay [1] (setting [9]), -13.9%; in assay [1] (setting [10]), -13.3%. Besides, the Potency entry with astro is “inactive”.
Turning to `COc1ccc(CCN(C)CCCN2CCc3cc(OC)c(OC)cc3CC2=O)cc1OC`, the activity, negative = cell killing in assay [1] (setting [4]) was -2.1%; in assay [1] (setting [5]), -12.6%; in assay [1] (setting [7]), -18%. Also, the Potency in assay [1] (tumour line A) was 28.2 µM (active). Moreover, the Potency result with astro is “inactive”.
On to `CCOc1ccc(NC(C)=O)cc1`, for which the activity, negative = cell killing was 4.81% in assay [1] (setting [4]), -8.88% in assay [1] (setting [5]), -27% in assay [1] (setting [6]) and -1.2% in assay [1] (setting [7]). Moreover, the Potency result with astro is “inactive”. Also, in assay [2], the max response was 2.72% and -0.111%. Further, the compound was called inactive in assay [3].
Take `CC(=O)NCCCCCC(=O)O`: the activity, negative = cell killing in assay [1] (setting [4]) was -15.6%; in assay [1] (setting [5]), -10%; in assay [1] (setting [6]), -23.3%; in assay [1] (setting [7]) it was -20.2%. Also, the Potency result in the assay with astro was “inactive”.
Turning to `CC(C)Cn1cnc2c1c(=O)n(C)c(=O)n2C`, the activity, negative = cell killing in assay [1] (setting [4]) is -4.91%; in assay [1] (setting [5]) it was -3.1%; in assay [1] (setting [7]) it was -1.11%. In the assay with astro, the Potency entry is “inactive”.
Turning to `CCCCNC(=O)NS(=O)(=O)c1ccc(N)cc1`, the activity, negative = cell killing in assay [1] (setting [4]) was -8.59%; in assay [1] (setting [5]) it was 11%; in assay [1] (setting [6]), -6.54%; in assay [1] (setting [7]), -25.7%. Also, the Potency result in the assay with astro is “inactive”.
With `CCNC(=O)NCc1cccc(Cl)c1`, the activity, negative = cell killing was -11.2% in assay [1] (setting [4]), -6.28% in assay [1] (setting [5]), -30% in assay [1] (setting [6]) and -10.1% in assay [1] (setting [7]). Also, the Potency result in the assay with astro is “inactive”.
For the compound `COc1ccc2c(c1)c1c3n2CCN(C)C3=NCC1`, the activity, negative = cell killing in assay [1] (setting [4]) is -1.83%; in assay [1] (setting [5]), -7.29%; in assay [1] (setting [7]), -23.1%. Besides, the Potency in assay [1] (tumour line A) is 12.6 µM (active). The Potency result with astro is “inactive”.
The corresponding values for `OCCOCCN1CCN(C2=Nc3ccccc3Sc3ccccc32)CC1` are -22.8%, -20.3%, 1.64%, 11.2 µM (active) and “inactive”.
Regarding `O=C1OC2(c3ccccc31)c1cc(Br)c(O)c(Br)c1Oc1c2cc(Br)c(O)c1Br`, the activity, negative = cell killing was -12.6% in assay [1] (setting [4]), -6.67% in assay [1] (setting [5]) and -34.7% in assay [1] (setting [7]). The Potency result in the assay on astro is “inactive”.
Consider `CCOc1ccccc1C(N)=O`, for which the activity, negative = cell killing is -5.35% in assay [1] (setting [4]), -0.0314% in assay [1] (setting [5]), -26.8% in assay [1] (setting [6]) and -1.96% in assay [1] (setting [7]). In addition, the Potency entry with astro was “inactive”. The max response in assay [2] was 2.38%. Besides, in assay [3], the result was inactive.

These data come from PubChem BioAssay (NCATS).
